IDE exosite inh = insulin-degrading enzyme (human) exo-site inhibition; P14735; purified IDE, FL-6b probe fluorescence polarization; active compounds read low; z-score at 20 µM; 17,000 tested, 6.3% active;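 active = z-score of -3 or lower, meaning strong loss of probe binding signal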;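 note: His-tagged human IDE residues 42-1019 made in E. coli with 30 nM FL-6b probe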
Target sequence (P14735 42-1019 limits assumed): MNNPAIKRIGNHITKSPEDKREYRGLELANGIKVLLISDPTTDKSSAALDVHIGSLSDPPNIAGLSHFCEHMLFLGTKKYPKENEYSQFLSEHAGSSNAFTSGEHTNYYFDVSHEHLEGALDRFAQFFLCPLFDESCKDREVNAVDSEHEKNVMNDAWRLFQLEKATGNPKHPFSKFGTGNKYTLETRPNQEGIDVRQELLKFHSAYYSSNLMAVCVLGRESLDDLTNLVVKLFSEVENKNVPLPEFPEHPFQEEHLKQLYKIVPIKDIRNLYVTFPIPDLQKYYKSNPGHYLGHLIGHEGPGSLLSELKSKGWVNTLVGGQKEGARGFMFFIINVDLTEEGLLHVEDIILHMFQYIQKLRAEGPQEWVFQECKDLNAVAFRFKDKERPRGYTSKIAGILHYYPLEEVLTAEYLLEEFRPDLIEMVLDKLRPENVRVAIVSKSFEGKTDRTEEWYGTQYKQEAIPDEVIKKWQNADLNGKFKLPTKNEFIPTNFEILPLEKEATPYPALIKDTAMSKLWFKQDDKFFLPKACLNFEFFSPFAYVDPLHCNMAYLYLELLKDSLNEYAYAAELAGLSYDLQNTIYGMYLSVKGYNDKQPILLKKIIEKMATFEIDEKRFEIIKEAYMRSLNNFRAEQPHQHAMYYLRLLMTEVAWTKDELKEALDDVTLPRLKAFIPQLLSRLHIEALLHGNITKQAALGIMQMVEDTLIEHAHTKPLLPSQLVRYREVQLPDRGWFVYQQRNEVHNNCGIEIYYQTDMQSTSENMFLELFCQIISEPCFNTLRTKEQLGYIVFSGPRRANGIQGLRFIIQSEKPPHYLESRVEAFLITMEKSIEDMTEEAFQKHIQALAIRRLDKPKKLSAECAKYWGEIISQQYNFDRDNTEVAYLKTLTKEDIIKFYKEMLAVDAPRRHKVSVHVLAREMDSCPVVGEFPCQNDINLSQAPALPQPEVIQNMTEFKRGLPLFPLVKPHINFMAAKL
An asterisk follows results filed as active; ! = not active in a repeat. Many of the other results were omitted from the sample, so hits are more common in it than they were.

SMILES | IDE exosite inh
CCc1nc(N2[C@@H](C#N)[C@@H](c3ccccc3-c3ccccc3C)[C@@H]2CO)sc1C | 0.035
O=S(=O)(c1ccccc1F)N1CCCCN2[C@@H](CO)[C@@H](c3ccc(-c4ccccc4)cc3)[C@@H]2C1 | 0.014
Cc1cccc(-c2ccc([C@H]3[C@@H](CO)N4C(=O)CN(S(=O)(=O)c5cccc(F)c5)C[C@@H]34)cc2)c1 | 3.3
CCCC#Cc1ccc([C@H]2[C@@H](CO)N(C(C)=O)[C@H]2CNC(=O)C2CC2)cc1 | 3.9
CN(C)C(=O)c1cccc(-c2ccccc2[C@@H]2[C@H](C#N)N(C(=O)C3CCCCC3)[C@H]2CO)c1 | -0.34
C/C=C/c1ccc([C@H]2[C@H]3CN(C(=O)c4cnccn4)CC(=O)N3[C@H]2CO)cc1 | 3
COc1ccc(C#Cc2ccc([C@H]3[C@H]4CN(C(C)=O)CC(=O)N4[C@H]3CO)cc2)cc1 | 2.7
N#C[C@@H]1[C@H](c2ccc(C#Cc3ccccc3F)cc2)[C@@H](CO)N1C(=O)C1CC1 | 0.082
O=C(c1ccccc1F)N1CC(=O)N2[C@H](C1)[C@H](c1ccc(-c3cccnc3)cc1)[C@@H]2CO | -0.17
COc1ccccc1C#Cc1ccc([C@@H]2[C@@H](CO)N(C(=O)C3CCC3)[C@H]2C#N)cc1 | -4.2*
CCC(=O)N1[C@@H](CO)[C@@H](c2ccc(-c3cccc(F)c3)cc2)[C@@H]1CNC(C)=O | 4.6
Cn1cnc(S(=O)(=O)N2CCCCN3[C@H](CO)[C@H](c4ccc(-c5ccccc5)cc4)[C@H]3C2)c1 | -0.56
Cc1cccc(-c2ccc([C@@H]3[C@@H](CO)N4CCCCN(S(=O)(=O)c5cccs5)C[C@@H]34)cc2)c1 | -3.8*
COc1cccc(-c2ccc([C@H]3[C@@H](CO)N4C(=O)CN(C(=O)C5CCOCC5)C[C@@H]34)cc2)c1 | -4.5*
COc1ccc(C#Cc2ccc([C@H]3[C@@H](CO)N4C(=O)CN(C(=O)C5CCOCC5)C[C@@H]34)cc2)cc1 | 4.3
Cc1noc(C)c1S(=O)(=O)N(C)C[C@H]1Oc2c(NC(=O)c3ccc(-c4nccs4)cc3)cccc2C(=O)N([C@H](C)CO)C[C@H]1C | -1.8
COC(=O)C[C@H]1CC[C@@H]2[C@@H](COc3ccc(NC(=O)Nc4cccc(C#N)c4)cc3C(=O)N2C)O1 | -0.71
N#C[C@@H]1[C@H](c2ccc(-c3cccc(F)c3)cc2)[C@@H](CO)N1C(=O)CN1CCOCC1 | -1.1
C/C=C/c1ccc([C@H]2[C@H]3CN(C(=O)Cc4cccnc4)CC(=O)N3[C@H]2CO)cc1 | -0.49
O=S(=O)(c1ccccc1F)N1CCCCN2[C@H](CO)[C@H](c3ccc(-c4ccncc4)cc3)[C@@H]2C1 | 0.49
O=C(c1ccc2c(c1)OCO2)N1C[C@H]2[C@@H](c3ccccc31)[C@@H](CO)N2C(=O)CC1CC1 | -0.36
COCC(=O)N1CC(=O)N2[C@H](C1)[C@H](c1ccc(-c3cccnc3)cc1)[C@@H]2CO | 3.1
C[C@H]1CN([C@@H](C)CO)C(=O)CCCn2nncc2CO[C@@H]1CN(C)Cc1ccc2c(c1)OCCN2C | -0.95
COc1ccc([C@@H]2CC=CC[C@@H](C)Oc3ccccc3C(=O)N(C)[C@H](C(C)C)C(=O)N2)c(OC)c1 (mixture of isomers) | 0.85
COc1ccc2c3c([nH]c2c1)[C@H](CO)N(S(=O)(=O)c1cn(C)cn1)CC31CCN(CC2CCCCC2)CC1 | 0.56
SMILES | IDE exosite inh
CC(C)CC#Cc1ccc([C@@H]2[C@@H](CO)N3C(=O)CN(S(=O)(=O)c4ccccc4)C[C@@H]23)cc1 | 1.6
COc1cccc(C(=O)Nc2ccc3c(c2)OC[C@@H](C)N(CCc2ccccc2)C[C@H](C)[C@@H](OC)CN(C)C3=O)c1 | 1.1
O=C(c1ccncc1)N1CC(=O)N2[C@@H](CO)[C@@H](c3ccc(-c4cccnc4)cc3)[C@@H]2C1 | 1.8
CCC(=O)N1[C@H](CO)[C@H](c2ccc(-c3ccccc3OC)cc2)[C@H]1CNC(C)=O | -8.2*
COc1ccccc1-c1ccccc1[C@H]1[C@@H](C#N)N(C(=O)C2CCC2)[C@@H]1CO | 1.2
CN(C)C(=O)C[C@H]1C[C@@H]2c3cc(NC(=O)Nc4ccc(F)cc4)ccc3O[C@@H]2[C@@H](CO)O1 | -0.6
OC[C@@H]1[C@H](c2ccc(C#Cc3ccccc3)cc2)[C@H]2CN(CC3CCOCC3)CCCCN12 | -4.4*
COc1ccc2c3c([nH]c2c1)[C@H](CO)N(C)CC31CCN(C(=O)c2ccccc2F)CC1 | 0.93
CCS(=O)(=O)N1CC2(CN(Cc3ccccc3F)[C@@H](CO)c3[nH]c4cc(OC)ccc4c32)C1 | -0.44
O=C(Nc1ccccc1F)N1CC(=O)N2[C@H](CO)[C@@H](c3ccc(C#Cc4ccccc4)cc3)[C@H]2C1 | -0.57
CN(C)C(=O)c1ccc(-c2ccc([C@H]3[C@@H](CO)N4C(=O)CN(C(=O)C5CCCC5)C[C@@H]34)cc2)cc1 | 3.1
COc1ccccc1NC(=O)N1C[C@H]2[C@@H](c3ccccc31)[C@@H](CO)N2Cc1ccc2c(c1)OCO2 | 2.4
O=C(Nc1ccccc1F)N1CC(=O)N2[C@H](CO)[C@@H](c3ccc(-c4ccccc4)cc3)[C@@H]2C1 | -6*
O=C(NC[C@H]1[C@H](c2ccccc2)[C@@H](CO)N1CC1CC1)c1cccnc1 | 1
COc1ccc2c3c([nH]c2c1)[C@H](CO)N(S(=O)(=O)c1cn(C)cn1)CC31CCN(Cc2ccccc2Cl)CC1 | -0.12
N#C[C@@H]1[C@@H](c2ccc(C#Cc3ccccc3F)cc2)[C@H](CO)N1C(=O)C1CCC1 | 1
COc1ccc(-c2ccc([C@H]3[C@@H](CO)N4CCCCN(CC5CCOCC5)C[C@@H]34)cc2)cc1 | 0.85
COCC(=O)N1CCCCN2[C@H](CO)[C@H](c3ccc(C#Cc4ccc(OC)cc4)cc3)[C@@H]2C1 | -8.5*
COc1ccc2c3c([nH]c2c1)[C@@H](CO)N(C(=O)CC1CC1)CC31CN(Cc2cccnc2)C1 | 0.35
CCc1cnc(N2[C@H](C#N)[C@H](c3ccc(C#CC(C)C)cc3)[C@H]2CO)s1 | 5.5
O=C(c1cccc(F)c1)N1CC(=O)N2[C@H](CO)[C@H](c3ccc(C4=CCCC4)cc3)[C@@H]2C1 | 5
COc1cccc(-c2ccc([C@@H]3[C@H](CO)N4CCCCN(S(=O)(=O)c5cccs5)C[C@@H]34)cc2)c1 | -6*
CCS(=O)(=O)N1CCCCN2[C@H](CO)[C@H](c3ccc(C#Cc4ccccc4OC)cc3)[C@@H]2C1 | -8.2*
CO[C@@H]1CC[C@H]2CCN(C)C(=O)[C@H](C)N(C)C(=O)c3cccc(C#N)c3OC[C@H]1O2 | -0.16
COCC#Cc1ccc([C@@H]2[C@@H](CO)N3CCCCN(C(=O)NC4CCCC4)C[C@@H]23)cc1 | -1
SMILES | IDE exosite inh
N#Cc1ccc(-c2ccc([C@H]3[C@@H](CO)N4C(=O)CN(C(=O)C5CCCC5)C[C@@H]34)cc2)cc1 | 0.26
Cc1ccc(-c2ccccc2[C@H]2[C@@H](CO)N(C(=O)NC3CCCC3)[C@H]2C#N)cc1 | 1.3
Cc1ccccc1-c1ccc(C2[C@@H]3CN(C(=O)C4CCOCC4)C[C@H]2N3)cc1 (stereo partly drawn) | -7.7*!
Cc1ccccc1-c1ccc([C@H]2[C@H]3CN(C(=O)c4cccnc4)CCCCN3[C@H]2CO)cc1 | 0.9
COc1ccccc1-c1ccc([C@H]2[C@H]3CN(C(=O)c4ccncc4)CCCCN3[C@H]2CO)cc1 | 0.95
O=C(C1CCCCC1)N1CC(=O)N2[C@H](CO)[C@H](c3ccc(C#Cc4cccc(F)c4)cc3)[C@H]2C1 | -2.9
COc1cccc(S(=O)(=O)Nc2ccc3c(c2)C(=O)N(C)[C@@H]2CC[C@H](CC(=O)NCC4CCCCC4)O[C@H]2CO3)c1 | 0.89
O=C1CN(S(=O)(=O)Cc2ccccc2)C[C@@H]2[C@@H](c3ccc(C#Cc4ccccc4)cc3)[C@H](CO)N12 | -0.81
